# Screening results: PubChem BioAssay, several laboratories
# This is a sample that favours compounds with a hit; in the whole collection about 3.2% have one here.
# Mtb FBA inh: Mtb FBA enzyme inhibitors, primary screen, biochemical, fluorescence, strain H37Rv | purified M. tuberculosis FBA, fluorescence read-out | AID 588726, 2011 | inhibition, % at 1 µM | Fructose-bisphosphate aldolase (Mycobacterium tuberculosis (strain ATCC 25618 / H37Rv)), … | hit rate 2.3% among 360,000; in the data active = inhibition above about 27%;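 also: 0% = vehicle and 100% = reference inhibitor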
# Target sequence (P9WQA3 whole entry, looked up): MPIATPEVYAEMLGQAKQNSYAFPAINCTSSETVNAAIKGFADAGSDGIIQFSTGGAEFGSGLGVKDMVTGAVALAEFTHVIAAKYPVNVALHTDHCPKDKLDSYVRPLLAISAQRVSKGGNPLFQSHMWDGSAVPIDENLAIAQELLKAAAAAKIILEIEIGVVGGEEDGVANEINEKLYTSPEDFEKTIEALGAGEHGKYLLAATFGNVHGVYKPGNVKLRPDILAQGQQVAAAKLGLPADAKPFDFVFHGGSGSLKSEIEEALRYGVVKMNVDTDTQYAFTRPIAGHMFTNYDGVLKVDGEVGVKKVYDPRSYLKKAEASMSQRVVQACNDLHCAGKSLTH
# Mtb bLac sens: beta-lactam sensitization of Mtb H37Rv, H37Rv. hit rate 0.27% among 330,000. M. tuberculosis H37Rv growth with meropenem, percent inhibition. inhibition, % at 25 µM;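 also: growth measured after seven days incubation then overnight dye step; 0% = bacteria only wells and 100% = bacteria with antibiotic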
# UGM FP inh: M. tuberculosis UGM enzyme inhibitors, primary screen, biochemical, fluorescence polarization, single point | hit rate 0.06% among 320,000 | inhibition, % at 10 µM | purified UGM, fluorescence polarization probe displacement | AID 504406, 2011; in the data active = inhibition above about 10%, passing the limit was not always enough
# Rv3671c protease: Rv3671c serine protease inhibitors, primary screen, biochemical, fluorescence polarization, M. tuberculosis H37Rv; P9WHR9; inhibition, % at 5.96 µM; hit rate 0.048% among 320,000; AID 2606, 2010; in the data active = inhibition above about 38%;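 also: extracellular domain of Rv3671c used as enzyme; 0% = enzyme with DMSO and 100% = no enzyme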
# GDH-TPI counter-1: GDH-TPI coupling enzyme inhibitors, primary screen, artefact control for M. tuberculosis FBA inhibitor project, biochemical, absorbance, full deck; GDH-TPI coupled enzyme counterscreen, NADH absorbance; inhibition, % at 4.8 µM; hit rate 1.2% among 360,000; AID 588335, 2011; in the data active = inhibition above about 30%;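 also: 0% = DMSO wells and 100% = wells lacking the enzyme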
# SSB-PriA inh: inhibitors of Klebsiella pneumoniae PriA binding to SSB C-terminal tail, primary screen, biochemical, AlphaScreen. PriA–SSB C-terminal tail interaction (Klebsiella pneumoniae). AlphaScreen SSBct-PriA binding, biotinylated peptide. inhibition, % at 33 µM. hit rate 0.6% among 430,000. AID 1272365, 2023; in the data active = inhibition mostly above about 37%, no sharp cut-off; inactive = mostly below about 20%;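 also: plate controls were negative control peptide for no effect and reference peptide for full effect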
# Mtb FBA confirm: M. tuberculosis aldolase blockers, biochemical, fluorescence, strain H37Rv, confirmation; shares compounds with Mtb FBA inh; purified M. tuberculosis FBA, fluorescence read-out; inhibition, % at 1 µM; hit rate 78% among 5,600; AID 651616, 2012; in the data active = inhibition above about 27%;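 also: 0% = vehicle wells and 100% = reference inhibitor wells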
# GDH-TPI counter-2: GDH-TPI coupling enzyme inhibitors, artefact control for M. tuberculosis FBA inhibitor project, biochemical, fluorescence, high throughput; hit rate 81% among 5,600; GDH-TPI coupled enzyme counterscreen; shares compounds with Mtb FBA inh; inhibition, % at 1 µM; in the data active = inhibition above about 10%
# GDH-TPI DR: GDH-TPI coupling enzyme inhibitors, dose response, artefact control for M. tuberculosis FBA inhibitor project, biochemical, fluorescence, IC50 | shares compounds with Mtb FBA inh | GDH-TPI coupled enzyme assay, artifact counterscreen | IC50, µM | hit rate 79% among 170
# * marks the source's active call; other numbers are inactive results; nt = no result shown; + = active, no number. Unless noted, no rule for the calls is given here.
SMILES,Mtb FBA inh,Mtb bLac sens,UGM FP inh,Rv3671c protease,GDH-TPI counter-1,SSB-PriA inh,Mtb FBA confirm,GDH-TPI counter-2,others
C/C(Cl)=C/Cn1c(SCc2ccc([N+](=O)[O-])cc2)nc2c1c(=O)[nH]c(=O)n2C,nt,nt,nt,nt,nt,-9,nt,nt,
COc1ccc(-c2noc(CSc3nc4ccccc4c(=O)n3Cc3ccco3)n2)cc1OC,nt,nt,nt,nt,nt,8,nt,nt,
COC(=O)C1=CN(Cc2ccc(F)cc2)C=C(C(=O)OC)C1c1cc(OC)c(OC)c(OC)c1,29*,2,1,1,2,-14,10,9,GDH-TPI DR=2.9*
CC(=O)Nc1ccc2c(c1)nc1n2CCN(C2CCCCC2)C1,56*,nt,nt,nt,8,-4,197*,135*,
Nc1nc(-c2ccc(OC(F)F)cc2OC(F)F)cs1,nt,nt,nt,nt,nt,16,nt,nt,
CCN1CCN(C(=O)c2cn(CCOC)c(=O)c3c2c2ccccc2n3C)CC1,48*,-5,-3,9,20,-19,171*,129*,
Cc1ccsc1-c1nc(C(N)=O)c2[nH]c(=O)n(-c3ccccc3F)c2n1,nt,nt,nt,nt,nt,1,nt,nt,
CCc1nc2sc(C#N)c(N)c2c2c1CCCC2,49*,3,1,-1,10,-11,+,171*,
CC(C)(C)n1nc2c(c1NC(=O)c1ccc(S(=O)(=O)N3CCOCC3)cc1)CS(=O)C2 (stereo not drawn),nt,nt,nt,nt,nt,-8,nt,nt,
CCc1cc(=O)oc2cc(C)cc(OC(C)C(=O)NC3CCN(Cc4ccccc4)CC3)c12 (stereo not drawn),51*,-4,0,-6,1,2,14,0,GDH-TPI DR=3*
COc1ccc(N2C(=O)c3ccccc3NC23CCCCC3)cc1,37*,6,-1,-1,-2,1,111*,109*,
COCCN1CCn2c(nc3cc(NC(=O)Cn4nc(C)c5ccccc5c4=O)ccc32)C1,26,-4,2,0,5,-2,nt,nt,
COc1ccc(S(=O)(=O)N2CCN(C(=O)c3cccs3)CC2)cc1,79*,-6,1,-4,0,-4,+,172*,
Cc1ccc(-c2nnc(-c3cccs3)o2)cc1,54*,3,-1,1,9,-11,61*,49*,
Cc1nnc(N2CCCC(C(=O)NCc3ccccc3F)C2)c2nn(-c3ccccc3)c(C)c12 (stereo not drawn),8,2,0,-14,3,-10,nt,nt,
Cc1ccc(NC(=S)Nc2cccc3ccccc23)cc1F,47*,53,-1,-3,8,34,+,168*,
O=c1[nH]c(-c2ccc(O)cc2)nc2scc(-c3cccs3)c12,35*,3,0,-26,20,-11,nt,+,
CCOc1ccc2[nH]c(C(=O)NN=Cc3cccc(OC)c3OC)cc2c1,nt,nt,nt,nt,nt,-4,nt,nt,
Cn1cc(C(=O)NCCn2nc(C(F)(F)F)n(C)c2=O)nn1,nt,nt,nt,nt,nt,-17,nt,nt,
COc1cc(/C=C2\C(=O)NC(=O)N(CCc3ccc(F)cc3)C2=O)ccc1O,-1,3,5,-18,28,-9,nt,nt,
Cc1ccc(NC(=O)Cn2c(C)nc3c(-c4ccncc4)nsc3c2=O)cc1Cl,nt,nt,nt,nt,nt,0,nt,nt,
O=C(C1CCCC1)N1CCCSCC1CN1CCCC1 (stereo not drawn),nt,nt,nt,nt,nt,4,nt,nt,
CC(=O)Nc1nnc(-c2ccccn2)o1,31*,7,2,-7,-2,-5,+,153*,
CCCNC(=O)C1(CC2CC(c3ccccc3)=NO2)CCN(C(=O)c2cc(OCC)c(OCC)c(OCC)c2)CC1 (stereo not drawn),29*,64,1,-6,0,-8,169*,128*,
COC(=O)C1=CN(c2ccc(OC)cc2)C=C(C(=O)OC)C1c1ccc([N+](=O)[O-])cc1,1,0,1,nt,0,-6,nt,nt,
SMILES,Mtb FBA inh,Mtb bLac sens,UGM FP inh,Rv3671c protease,GDH-TPI counter-1,SSB-PriA inh,Mtb FBA confirm,GDH-TPI counter-2,others
COC(=O)CN(c1ccc2c(c1)OCCO2)S(=O)(=O)c1ccccc1,37*,-15,-1,1,1,-12,12,-1,GDH-TPI DR=>10
O=C(NCc1cccnc1)C(=O)NC1CC1,nt,nt,nt,nt,nt,-19,nt,nt,
CCOc1ccc(Cl)cc1CSc1n[nH]c(CC)n1,35*,-4,4,0,1,-9,5,0,
CCC(C)Sc1ccc(-c2nc3ccc(C)cn3c2NCc2ccccc2)cc1 (stereo not drawn),38*,-1,nt,6,15,3,94*,75*,
Oc1cccc2cc(Nc3ccccc3)cnc12,1,nt,nt,nt,6,nt,nt,nt,
Cc1cc(OCC(=O)NC(Cc2c[nH]c3ccc(O)cc23)C(=O)O)c2c(C)c(C)c(=O)oc2c1 (stereo not drawn),33*,-5,2,-1,3,-3,+,+,
COc1ccc(Cc2c(-c3cccc(Cl)c3)nc3ccc(C)cn23)c(C)c1,7,nt,nt,nt,nt,nt,nt,nt,
O=S(=O)(NC[C@@H](c1cccs1)S(=O)(=O)c1ccccc1)c1ccc2c(c1)OCCO2,nt,nt,nt,nt,nt,-6,nt,nt,
CSc1ncccc1C(=O)Nc1ccc(OC(F)(F)F)cc1,44*,65,-1,1,1,-1,33*,34*,
O=C(/C=C/c1ccccc1)NCCc1csc2nc(-c3ccc(Cl)cc3)nn12,nt,nt,nt,nt,nt,-16,nt,nt,
O=C(NCCCOC(=O)c1ccccc1)c1ccncc1,nt,nt,nt,nt,nt,4,nt,nt,
Cc1cccc(C)c1NC(=O)COc1ccc2c(C)c(Cc3ccccc3)c(=O)oc2c1C,1,3,0,3,0,-7,nt,nt,
COc1cc(C=NNc2nc3ccccc3[nH]2)ccc1O,nt,nt,nt,nt,nt,23,nt,nt,
N/C(=N\OC(=O)/C=C/c1ccccc1)c1ccccn1,-4,45,1,-8,9,nt,nt,nt,
CCn1cc(C2C(C(=O)Nc3cc(C)ccn3)=C(C)NC3=C2C(=O)CC(C)(C)C3)c(C)n1 (stereo not drawn),52*,-2,2,-10,8,-10,104*,85*,
CC[C@@H]1C(c2cccc(C)c2)=NN(c2ccccc2)[C@H]1C(=O)N1CCOC1=O,4,nt,nt,nt,10,-39,nt,nt,
COC(=O)c1ccccc1NC(=O)CC(C)=NNC(=O)CC#N,nt,nt,nt,nt,nt,-4,nt,nt,
COc1ccc(C2Nc3ccccc3C(=O)N2NS(C)(=O)=O)cc1 (stereo not drawn),27*,-10,2,-2,7,-5,105*,108*,
CC(C)CC(=O)Nc1ccc2nn(-c3ccccc3)nc2c1,72*,86,-1,-13,18,-29,3,-1,
